We go through 34 molecules from the supplement of paper PMC12024529.

In the assay the test system is HEK293 WT BDD-FVIII-Gluc. Briefly: secreted FVIII-Gluc luciferase Z-score vs DMSO control; higher = more FVIII-Gluc secretion. Conditions: 5 µM. As for the experimental part:
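Natural plant-compound library (480 compounds, ST catalogue IDs) screened on HEK293 cells stably expressing WT BDD-FVIII-Gaussia luciferase fusion at 5 µM. Secreted Gluc activity in the medium is given as a Z-score relative to DMSO controls.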
Regarding `CN(C)Cc1c[nH]c2ccccc12`, the “secreted FVIII-Gluc luciferase Z-score” value was found to be 0.161.
Then `O=CN1CCCCC1C1CC[C@H]2CCCCN2C1` (some centres undefined), with 0.233.
As to `COc1cc2c(c(OC)c1OC)-c1ccc(O)c(=O)cc1[C@@H](NC(C)=O)CC2`, the “secreted FVIII-Gluc luciferase Z-score” value turned out to be 0.222.
Then `C/C=C1/C[C@@H](C)[C@](O)(CO)C(=O)OCC2=CCN3CC[C@@H](OC1=O)[C@@H]23`, with -1.37.
Then `COc1cccc2c1cc([N+](=O)[O-])c1c(C(=O)O)cc3c(c12)OCO3`, with 0.158.
Then `O=c1cccc2n1C[C@@H]1CNC[C@H]2C1`, with 0.0778; and `CC(=O)OC1CC(OC2C(O)CC(OC3C(O)CC(OC4CCC5(C)C(CCC6C5CC(O)C5(C)C(C7=CC(=O)OC7)CCC65O)C4)OC3C)OC2C)OC(C)C1OC1OC(CO)C(O)C(O)C1O` (centres undefined), with -4.
For the molecule `C[C@@H]1C[C@@H]([C@H](O)CC2CC(=O)NC(=O)C2)C(=O)[C@@H](C)C1`, the “secreted FVIII-Gluc luciferase Z-score” value was -7.2.
Then `COc1ccc2c(c1OC)C(=O)O[C@H]2[C@@H]1c2cc3c(cc2CCN1C)OCO3`, with 0.0229.
For `NCC(O)c1cccc(O)c1` (centres undefined), the “secreted FVIII-Gluc luciferase Z-score” value is 0.434.
For `CCC1CN2CCc3cc(OC)c(OC)cc3[C@@H]2C[C@@H]1C[C@H]1NCCc2cc(OC)c(OC)cc21` (some centres undefined), the “secreted FVIII-Gluc luciferase Z-score” value was -3.94.
Then `C[C@@H]1OC(=O)[C@H]2C[C@H]3CCCC[C@@H]3[C@@H](/C=C/[C@@H]3CCC[C@@H](C)N3C)[C@@H]12`, with -0.126.
With `C[N+]1=Cc2cc3c(cc2CC1)OCO3`, the “secreted FVIII-Gluc luciferase Z-score” value stood at 0.204.
Then `CN(C)[C@@H]1C(=O)C(C(N)=O)=C(O)[C@@]2(O)C(=O)C3=C(O)c4c(O)cccc4[C@@](C)(O)[C@H]3C[C@@H]12`, with 0.496; and `CC(=O)N1C[C@@H]2C[C@H](C1)c1cccc(=O)n1C2`, with -0.118.
`COc1ccc2c(c1O)-c1c(OC)c(OC)cc3c1[C@H](C2)N(C)CC3`: the “secreted FVIII-Gluc luciferase Z-score” value is 0.32.
On to `CC1CCC2C(C)C(=O)OC3OC4(C)CCC1C32OO4` (centres undefined), for which the “secreted FVIII-Gluc luciferase Z-score” value was -0.111.
Then `CCN1C[C@]2(C)CC[C@H](O)[C@@]34C5C[C@@H]6[C@@H](OC)C[C@@](O)(C5[C@H]6O)[C@@H](CC23)C14` (some centres undefined), with 0.562; and `CCC1CN2CCC1CC2C(O)c1ccnc2ccc(OC)cc12` (centres undefined), with -0.168.
Then `CC(C)C[C@H]1C(=O)N2CCC[C@H]2[C@]2(O)O[C@](NC(=O)[C@@H]3C=C4c5cccc6[nH]cc(c56)C[C@H]4N(C)C3)(C(C)C)C(=O)N12`, with 0.241.
Then `NCCc1c[nH]c2ccc(O)cc12`, with 0.752; and `C[C@@H](CO)NC(=O)[C@@H]1C=C2c3cccc4[nH]cc(c34)C[C@H]2N(C)C1`, with 0.475; and `O=C1C[C@@H]2OCC=C3CN4CC[C@]56c7ccccc7N1[C@H]5[C@H]2[C@H]3C[C@H]46`, with -0.432.
As for `COc1cc2c(c(OC)c1OC)-c1ccc(OC)c(=O)cc1C(NC(C)=O)CC2` (centres undefined), the “secreted FVIII-Gluc luciferase Z-score” value was -6.65.
Then `COc1ccn(C)c(=O)c1C#N`, with -0.599; and `C=CCCN1C[C@@H]2C[C@@H](C1)c1cccc(=O)n1C2`, with -0.00507.
Then `CC1=CC(=O)c2c(O)cccc2C1=O`, with -2.68.
Then `CCN1C[C@@]2(COC)C3[C@@H](OC)[C@H]4C1[C@@]3(C1C[C@@]3(O)[C@H](OC(=O)c5ccccc5)C1[C@]4(OC(C)=O)[C@@H](O)[C@@H]3OC)[C@@H](OC)C[C@H]2O` (some centres undefined), with -0.523.
`CC12C(=O)OC(=O)C1(C)C1CCC2O1` (centres undefined): the “secreted FVIII-Gluc luciferase Z-score” value was -4.31.
Turning to `O=C1CCCC2[C@@H]3CCCN4CCC[C@H](CN12)[C@H]34` (some centres undefined), the “secreted FVIII-Gluc luciferase Z-score” value was 0.572.
Then `CC(C)(O)[C@@H]1[C@H]2OC(=O)[C@@H]1[C@]1(O)C[C@H]3O[C@]34C(=O)O[C@H]2[C@]14C`, with -0.634.
Then `COc1cc2c(cc1O)CC1c3c(cc(O)c(OC)c3-2)CCN1C` (centres undefined), with -0.91; and `CN1C[C@H](CNC(=O)OCc2ccccc2)C[C@@H]2c3cccc4c3c(cn4C)C[C@H]21`, with -0.629.
Then `Cc1ccc2[nH]c(CCN)cc2c1`, with 1.37.
